aSyn UTR act: Activators via SNCA 5'UTR binding, MLPCN. hit rate 7.1% among 300,000. alpha-synuclein 5'UTR reporter, activators screen. activity score, % (tested at 7.5 µM), hits read low; in the data active means activity score below about -60%
* marks the source's active call; other numbers are inactive results. A selection follows.

SMILES	aSyn UTR act
CCOC(=O)NC1(Nc2ccc(C)cc2)Oc2ccccc2O1	-100*
O=C(NNC(=S)NC1CCCCC1)c1ccc(Cl)s1	-62*
COc1ccccc1OCC(=O)N/N=C/c1c(O)ccc2ccccc12	60
Cc1ccccc1-c1nnc(CN2CCC(C)CC2)o1	-77*
Clc1ccc(-c2csc(N/N=C\c3cccnc3)n2)cc1	-77*
CC1(C)CC(=O)C2=C(C1)c1c(ccc3ccccc13)NC2c1ccco1 (centres undefined)	-193*
CN(C(=O)c1cc2sccc2n1C)C1CCCCC1	-110*
c1ccc(CSc2cc3ccccc3[nH]2)cc1	-132*
COc1ccc(C(=O)/C=C/C(=O)N(CC(=O)NC2CCCCC2)Cc2cccs2)c(O)c1	71
Cc1ccc2nc(N3C(=O)C(O)=C(C(=O)c4ccco4)C3c3ccc(C)o3)sc2c1 (centres undefined)	-82*
Cc1cccc(NC(=O)C(=O)NCCCc2ccccc2)c1	-77*
CCN(CC)c1ccc(C(=O)Nc2cccc(F)c2)cc1	-77*
N#Cc1c(N2CCCC(O)C2)nc(N)c2c(N)nc3c(c12)CC(=O)N3C12CC3CC(CC(C3)C1)C2 (centres undefined)	-232*
CCN(C(=O)C1=COCCO1)c1nc2c(C)cccc2s1	-84*
CCOc1ccc(/C=C/C2=Cc3c(sc(NC(=O)CSc4n[nH]c(N)n4)c3C#N)C(C)(C)C2)cc1	-95*
CC(C)CNC(=O)COC(=O)c1c2c(nc3ccccc13)/C(=C/c1cccs1)CC2	-110*
CCOC(=O)c1ccc(Nc2ncnc3ccccc23)cc1	-93*
COc1cc(C)nc(N2CCCC(C(=O)NC3CCC(C)CC3)C2)n1 (centres undefined)	-146*
Clc1ccc(CSc2ncccn2)cc1	-80*
CCOc1ccc(-c2cc(CCCC(=O)NCCc3ccccc3)no2)cc1	62
O=C(Nc1cccc([N+](=O)[O-])c1)c1ccc(CN2CCOCC2)cc1	-124*
COc1ccc(NC(=O)c2cc3sccc3n2Cc2ccc(F)cc2)cc1OC	-76*
Nc1c(C(=O)Nc2ccc(F)cc2)sc(=S)n1-c1ccccc1F	-84*
CCN(CC)c1ccc(-c2nn3c(-c4n[nH]c5c4CCC5)nnc3s2)cc1	72
O=C(Nc1ncc([N+](=O)[O-])s1)c1ccco1	-98*
SMILES	aSyn UTR act
CC(C)CNc1nc(N)c([N+](=O)[O-])c(NCc2ccccc2)n1	77
O=[N+]([O-])c1cc(-c2nc(-c3ccncc3)no2)ccc1Cl	-79*
Cc1ccc(N2C(=O)CC(Sc3nc(C)cc(C)n3)C2=O)cc1 (centres undefined)	-63*
NC(=O)c1ccc(-c2ncc(-c3ccccc3)o2)cc1	-68*
CCOc1ccc(NC(c2ccccn2)c2oc(CO)cc(=O)c2O)cc1 (centres undefined)	-104*
COc1ccc(C(=O)Nc2ccccc2C(=O)Nc2ccccn2)cc1	-104*
Cc1ccc(C2Nc3ccccc3-c3nc4ccccc4n32)o1 (centres undefined)	-104*
CCOC(=O)c1ccc(N2Cc3ccccc3C2)cc1O	-122*
Fc1ccc(-c2ccc(Nc3cccc(F)c3)nn2)cc1	-131*
Nc1cc(Cl)nc(N/N=C/c2c(O)ccc3ccccc23)n1	-162*
Clc1cccc2sc(N3CCCCC3)nc12	-109*
COc1ccc(NC(=O)Nc2ccccc2OC)cc1	-96*
CCN(CC)CCCNc1nc2ccccc2c2nc(-c3ccncc3)nn12	-281*
c1ccc2[nH]c(SCc3cn4cccnc4n3)nc2c1	-63*
Cc1ccc(SCc2nc(-c3ccccn3)no2)cc1	-106*
Cc1ccc(O)c(NC(=O)c2cc(-c3ccccc3)on2)c1	-254*
CCc1ccc(C(=O)Nc2cc(C)on2)o1	-112*
COc1ccccc1-c1nnc2n1N=C(c1ccc(O)c(O)c1)CS2	97
CCOC(=O)c1sc(=NC(=O)/C=C/c2ccccc2)n(C)c1C	-111*
COc1ccc(C(=O)Nc2ccc3c4c(cccc24)CC3)cc1	-84*
COc1cc2ccccc2cc1C(=O)Nc1ccc(Br)cn1	-175*
CC(=O)Nc1cccc(NC(=O)c2cc(-c3cccnc3)nc3ccc(Br)cc23)c1	-62*
Cc1ccc(-n2c(C)cc(C(=O)COc3cccnc3[N+](=O)[O-])c2C)cc1	64
O=Cc1ccccc1OCc1ccc2c(c1)OCO2	-258*
Cc1ccccc1C(=O)N1CCc2cc(-c3csc(NC(=O)CN4CCCC4)n3)ccc21	-99*
SMILES	aSyn UTR act
COc1ccc(CNC(=O)c2noc3c2CCCCC3)cc1	-62*
COc1cc(C)ccc1OCc1cc(C(=O)N2CCN(C)C[C@@H]2c2ccccc2)no1	-139*
Cc1nn(-c2cccc([N+](=O)[O-])c2)c(N)c1-c1ccccc1	-83*
CCN1C(=O)/C(=C/C=C2\C=CN(CC)c3ccccc32)SC1=S	-80*
NNc1nc(-c2ccccc2Cl)nc2sc3c(c12)CCCC3	-200*
O=C(O)c1cc(N/N=C/c2cccs2)ccc1Cl	-253*
CN(C)C(=O)c1cc(C(=O)c2ccc(Cl)cc2Cl)c[nH]1	-94*
COc1ccc(N2C(N)=NC(N)=NC2(C)C)cc1	81
CCO[C@@H]1OC(C(=O)Nc2ccccc2)=C[C@H](c2coc3ccccc3c2=O)[C@H]1CCCO	50
CC(CNC(=O)c1ccc(OC2CCN(Cc3ccccn3)CC2)cc1)c1ccccc1 (centres undefined)	-97*
COc1cccc(/C=N/N2CCN(c3ccccc3OC)CC2)c1	-93*
CCOc1ccc(-c2cc(C(=O)N3CCC(C)CC3)c3ccccc3n2)cc1	-128*
CCOC(=O)c1cccc(NC(=O)c2cnc3ccccc3n2)c1	-106*
Cc1ccccc1/C(N)=N/OC(=O)/C=C/c1ccccc1	-178*
O=C(Nc1cnc2ccccc2c1)c1cccc(-n2cnnn2)c1	-89*
O=C(O)CN1C(=O)/C(=C\c2cccc(OCc3ccc(Cl)cc3Cl)c2)SC1=S	-106*
CCCCN=C1NN=C(c2ccc(C)c(C)c2)CS1	-162*
Cc1ccoc1C(=O)Nc1ccc(CC(=O)O)cc1	84
Cc1ccccc1Nc1c(-c2ccccn2)nc2ccccn12	64
O=C(N/N=C/c1ccc2nccnc2c1)c1ccccc1O	-150*
CCN1/C(=C/C(C)=C/c2sc3ccccc3[n+]2CC)Sc2ccccc21	100
Clc1ccc(-c2csc(N3CCC(c4ccccc4)C3)n2)cc1 (centres undefined)	-226*
CCCCN(CC)CCNC(=O)c1cc2c(=O)n(C)c3ccccc3c2s1	-67*
COc1cccc(NC(=S)Nc2cc(C(=O)O)ccc2N2CC3CC(C2)c2cccc(=O)n2C3)c1 (centres undefined)	-95*
Cc1nc2ccc(NC(=O)Cc3ccccc3F)cc2s1	-175*
SMILES	aSyn UTR act
O=C(NC(c1cccnc1)C(F)(F)F)c1cc(COc2ccc3c(c2)CCCC3)on1 (centres undefined)	-104*
CC(=O)NC(c1ccc(Cl)cc1Cl)c1ccc2cccnc2c1O (centres undefined)	86
COc1ccc(C(=O)Nc2ccc(NC(=O)C3CC3)nc2)cc1	-87*
CC(C)C(=O)OCC(=O)Nc1ccc(N=Nc2ccccc2)cc1	-186*
CC(=O)c1cc2c(cc1NC(=O)c1ccc(C)cc1)OCO2	-101*
O=C(Nc1ccsn1)c1ccc(Cl)cc1Cl	-162*
COc1cccc2cc(NC(=O)C3CCCCC3)c(=O)oc12	-162*
O=c1n(-c2ccc(Br)cc2)cnn1-c1ncccc1[N+](=O)[O-]	-101*
COc1ccccc1/C=C/C=N/NC(=O)c1cccs1	-180*
CNC(=S)N/N=C/c1ccc2c(c1)OCCO2	-73*
Nc1nn(-c2ccccc2)nc1C(=O)OCc1ccccc1	-63*
O=C(Nc1nc(-c2ccccn2)cs1)c1ccccc1-n1cnnn1	98
